The values below come from PubChem BioAssay AID1445 (SRMLSC, 2008).

Each structure is given as a SMILES string. Screen size: about 220,000 compounds; about 910 (0.41%) were called active. What follows is part of a selection rich in actives, with near analogues and random picks from the rest. Entries with a potency or affinity are not part of this list. Unmarked numbers belong to inactive results.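 The calls were made as follows: active = primary inhibition above the hit cutoff, then over 50% inhibition at one or more dose response concentrations (cut at about 23% in these data, passing the limit was not always enough); inconclusive = conflicting primary data, or primary hits not chosen for dose response; inactive = low primary inhibition, or under 50% at every dose.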

For this assay, the target named is Aminopeptidase N (Plasmodium falciparum (isolate 3D7)) (UniProt O96935). The assay can be described thus: malaria alanyl aminopeptidase activity blockers – biochemical, fluorogenic H-Leu-NHMec substrate, 1536-well (AID 1445).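 Also: plate controls were DMSO full reaction for no effect and no enzyme background for full effect.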 The note with it: recombinant M1AAP, H-Leu-NHMec fluorogenic kinetic assay; at 30 µM, stronger effect = higher value unless noted.
Aminopeptidase N (Plasmodium falciparum (isolate 3D7)), sequence (O96935 whole entry, looked up): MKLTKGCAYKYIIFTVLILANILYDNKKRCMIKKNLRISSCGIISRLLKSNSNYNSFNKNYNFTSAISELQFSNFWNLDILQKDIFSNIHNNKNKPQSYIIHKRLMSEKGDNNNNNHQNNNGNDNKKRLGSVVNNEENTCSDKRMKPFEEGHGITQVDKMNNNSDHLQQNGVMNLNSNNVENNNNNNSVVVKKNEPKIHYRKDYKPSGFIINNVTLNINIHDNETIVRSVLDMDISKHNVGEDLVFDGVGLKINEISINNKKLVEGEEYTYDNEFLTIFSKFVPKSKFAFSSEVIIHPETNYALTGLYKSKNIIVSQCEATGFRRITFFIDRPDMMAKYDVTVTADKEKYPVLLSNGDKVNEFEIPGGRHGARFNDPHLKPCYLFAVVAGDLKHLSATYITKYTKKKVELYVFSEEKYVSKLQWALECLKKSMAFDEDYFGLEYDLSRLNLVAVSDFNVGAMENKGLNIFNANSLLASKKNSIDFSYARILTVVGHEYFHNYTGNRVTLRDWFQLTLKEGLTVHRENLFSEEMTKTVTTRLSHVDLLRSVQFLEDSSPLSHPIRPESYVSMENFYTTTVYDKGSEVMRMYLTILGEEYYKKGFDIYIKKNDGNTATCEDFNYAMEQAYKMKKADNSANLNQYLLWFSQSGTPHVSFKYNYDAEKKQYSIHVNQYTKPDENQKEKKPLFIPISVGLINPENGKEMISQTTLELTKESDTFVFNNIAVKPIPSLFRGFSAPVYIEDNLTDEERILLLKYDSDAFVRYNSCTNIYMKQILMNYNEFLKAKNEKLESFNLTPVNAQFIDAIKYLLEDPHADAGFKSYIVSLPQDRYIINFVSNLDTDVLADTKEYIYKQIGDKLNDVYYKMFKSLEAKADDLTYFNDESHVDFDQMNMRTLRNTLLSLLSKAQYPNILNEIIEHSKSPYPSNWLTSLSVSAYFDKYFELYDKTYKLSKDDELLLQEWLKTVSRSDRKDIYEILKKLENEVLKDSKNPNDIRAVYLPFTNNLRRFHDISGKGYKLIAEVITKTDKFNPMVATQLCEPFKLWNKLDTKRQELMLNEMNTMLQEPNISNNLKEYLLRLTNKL
For the compound `Cc1sc2nc3c(C(=O)N4CCCC4)cc(C(=O)c4ccccc4O)cn3c(=O)c2c1C`, the inhibition – broadly, the change of the read-out against control, counted positive when it falls – is 17.2%.
On to `COc1ccc(CNC(=O)c2ccccc2SC)cc1`, for which the inhibition was -2.23%.
As for `O=C1Nc2ccccc2S/C1=C/Nc1cccc(Cl)c1`, the inhibition is -0.46%.
On to `O=C1NCCCc2nonc21`, for which the inhibition was 0.35%.
Then `Cc1ccc(OCCCNCCO)c(Br)c1`, with 9.5%; and `O=C(O)c1ccc(NS(=O)(=O)c2cc(Cl)ccc2Cl)cc1`, with 5.33%.
With `Cc1ccc(C(c2nnnn2CCC(C)C)N2CCN(C)CC2)cc1` (stereo not given), the inhibition is -0.91%.
For `Cc1ccc(C)c2[nH]c(=O)c(C(c3nnnn3Cc3ccccc3)N3CCc4ccccc4C3)cc12` (stereo not given), the inhibition was 7.95%.
The same measure for `COc1ccc(-c2csc(NC(=O)c3cccs3)c2C(=O)O)cc1OC`: 19.5%; for `CCCn1c(CNc2ccccc2O)nc2ccccc21`: 0.88%; for `O=C(O)Cc1c(-c2ccccc2)c2cc(Br)ccc2[nH]c1=O`: 22.3%.
On to `COc1ccc(NC(=O)Cn2nnc(C(=O)NCCc3ccc(OC)c(OC)c3)c2N)c(OC)c1`, for which the inhibition was 0.32%.
For `Cc1nn(C(=O)c2cccnc2)c(C)c1Sc1ccccc1`, the inhibition is 6.53%.
Then `CCCOc1ccc(CSc2n[nH]c(C)n2)cc1`, with 8.48%; and `CC(=C\c1ccccc1)/C=C1/SC(=S)N(C(C(=O)O)C(C)C)C1=O` (stereo not given), with 8.4%.
Regarding `S=C(NCCCn1ccnc1)NC1CCCCC1`, the inhibition was 6.56%.
On to `N#Cc1c(NC(=O)CN2CCOCC2)oc(-c2ccccc2)c1-c1ccccc1`, for which the inhibition is 23.5% (active).
The same measure for `CSc1nc2c(c(=O)n1C)SC(C)C2` (stereo not given): 1.34%.
Then `Cn1c(=O)[nH]c(=O)c2c1nc(N1CCCCC1)n2C/C=N/NC(=O)c1cc(Br)ccc1O`, with 20.9%.
The same measure for `Cc1nc(SCC(=O)N2c3ccccc3Sc3ccccc32)n[nH]1`: 4.61%; for `CC(=O)c1cccc(-n2nnnc2SCC(=O)Nc2cccc(NC(=O)c3ccco3)c2)c1`: 8.36%.
Consider `CCOc1ccccc1CN1CCN(Cc2[nH]c3ccccc3c2C)CC1CCO` (stereo not given), for which the inhibition was -0.18%.
`CCOC(=O)C1(C(F)(F)F)N=C(C(F)(F)F)Nc2cc(C)c(C)cc21` (stereo not given): the inhibition is 1.48%.
For `CCC(C)N1C(=O)/C(=C/c2c(NCCCOC(C)C)nc3c(C)cccn3c2=O)SC1=S` (stereo not given), the inhibition was 10.2%.
The same measure for `CCOc1ccccc1N(CC(=O)NCCOC)C(=O)CCC(=O)Nc1ccccn1`: -5.17%; for `CC(C)C[C@H](NC(=O)c1[nH]cnc1C(=O)N[C@@H](C)C(=O)OC(C)(C)C)C(=O)OC(C)(C)C`: -4.65%.
Then `Cc1csc(NC(=O)CSc2nc(C(C)C)nc3c2c(=O)n(C)c(=O)n3C)n1`, with -1.73%.
The same measure for `CC1=C(C(=O)c2ccccc2)C(c2ccc(OC(F)F)cc2)NC(=S)N1` (stereo not given): 3.11%.
On to `C=CCSC1=N/C(=C\c2cc(OCC)c(OC(C)=O)c([N+](=O)[O-])c2)C(=O)S1`, for which the inhibition is 10.7%.
The same measure for `COc1ccccc1CCNS(=O)(=O)c1cn(C)c(=O)n(C)c1=O`: -3.3%; for `COc1cc(/C=C2\SC(=Nc3ccccc3)N(CCc3c[nH]c4ccccc34)C2=O)ccc1OC(C)C(=O)O` (stereo not given): 16.3%; for `COc1ccc(N2CCN(CC(=O)Nc3nnc(-c4ccccc4)s3)CC2)cc1`: 23.4% (active).
`CCCCCCC(=O)N(O)C1CC(=O)N(Cc2ccccc2)C1=O` (stereo not given): the inhibition was 37.9% (active).
Regarding `O=C1OC(c2cccs2)=N/C1=C/c1ccc(-c2cccc(C(=O)O)c2)o1`, the inhibition was 10.5%.
For `O=C(Cc1ccc(S(=O)(=O)N2CCOCC2)s1)NCC1CCCCC1`, the inhibition was 3.48%.
The same measure for `O=c1ccc2ccc(Oc3ccc([N+](=O)[O-])cc3[N+](=O)[O-])cc2o1`: 11.5%; for `O=C(NCc1ccc2c(c1)OCO2)C1CCCN(S(=O)(=O)c2cccc3nonc23)C1` (stereo not given): 27.8% (active); for `COc1cc(/C=C2\SC(=S)N(Nc3ccccc3)C2=O)cc(OC)c1OC`: 0.45%.
The same measure for `O=C(Nc1ccc(Cl)cc1)c1ccc(-n2cccn2)c([N+](=O)[O-])c1`: 0.77%; for `NC(=O)c1nnsc1Sc1c(C(N)=O)nnn1-c1cccc(N)c1`: 4.16%; for `COc1cc([N+](=O)[O-])ccc1-c1ccc(/C=N/NC(=O)OC(C)(C)C)o1`: 3.22%.
For `CCN1CCc2c(OCC(=O)N3CCCCC3)cccc2C1=O`, the inhibition is 1.05%.
In the case of `CCC(C)(C)NC(=O)CN(C(=O)CCC(=O)Nc1cc(C)ccn1)c1ccc2c(c1)OCO2`, the inhibition is 10.3%.
The same measure for `CC(c1ccccc1)n1c(Cn2ncc3ccccc3c2=O)n[nH]c1=S` (stereo not given): 7.12%.
The same measure for `O=C(O)c1c2c(nc3ccc(S(=O)(=O)N4CCC(C(=O)NC5CCCC5)CC4)cc13)CCCCC2`: 26.5% (active); for `Cc1nn(CCS(=O)(=O)c2ccc(Cl)cc2)c(C)c1Br`: 0.55%; for `COc1cc(/C=C(\C#N)C(N)=O)ccc1OS(=O)(=O)c1ccc(C)cc1`: 12.9%.
`CCOC(=O)C(NC(=O)CC)(Nc1ccccc1OC)C(F)(F)F` (stereo not given): the inhibition was -0.34%.
For the compound `Cc1ccc([N+](=O)[O-])cc1/C=N/Nc1nnnn1-c1ccccc1`, the inhibition was -4.44%.
As to `COc1nc(N=C(N)N)nc2ccc(C)cc12`, the inhibition was 20.7%.
For the compound `CCCn1c(SC2C(=O)CC(C)(C)CC2=O)nc2c1c(=O)n(C)c(=O)n2C`, the inhibition was -3.71%.
With `O=C(Cn1nnc2ccccc2c1=O)N[C@@H](Cc1ccccc1)C(=O)O`, the inhibition is 2.79%.
As for `O=C(O)Cc1ccc(-c2ccccc2-c2ccccc2)cc1`, the inhibition is 6.14%.
On to `NC(=O)CN1C(=O)C2CCCCN2C(=O)c2ccccc21` (stereo not given), for which the inhibition is -4.54%.
Then `NC(=S)N=Nc1c(O)[nH]c2ccccc12`, with 23.1%; and `CC1CCCCN1C(=S)NC(=O)c1cccs1` (stereo not given), with 13.7%.
Then `COc1cc(OC)c2c(C)cc(=O)oc2c1C(CCN1CCN(c2ccccc2)CC1)c1ccc2c(c1)OCO2` (stereo not given), with 1.4%.
Consider `O=C(CNC(=O)c1ccccc1)N/N=C/c1cn[nH]c1-c1ccccc1`, for which the inhibition was 4.33%.
Then `Cn1cc(CNC(=O)C2c3ccccc3Oc3ccccc32)cn1`, with 13.7%.
Consider `Cc1cc2ccccc2nc1SCC(=O)N1CCCC1`, for which the inhibition is 11.8%.
Then `CCOc1cc(/C=C2/NC(=O)N(Cc3ccccc3F)C2=O)ccc1O`, with 9.55%; and `Cc1cc(=O)oc2cc(Oc3ccc(C(N)=O)cc3[N+](=O)[O-])ccc12`, with 30%; and `O=C(COC(=O)c1cc(NS(=O)(=O)c2cccs2)ccc1O)Nc1ccc(F)c(F)c1F`, with 6.76%.
In the case of `CCN(CC)CC(C)CNC(=O)CN1C(=O)CSc2ccc(S(=O)(=O)N3CCOCC3)cc21` (stereo not given), the inhibition was 8.54%.
Then `CCOC(=O)C1=C(O)/C(=C/c2ccccn2)SC1=Nc1ccc(Cl)cc1`, with -2.13%.
